Assays:
Assay in all cases: PBM binding z-score (relative to random genomic background probes); higher = stronger binding; sequences stand for … in GC…GCGATTGACAGCGTAGAATGAAGG
[1] = test system: FXR:RXRa (NR concentration 270 nM, RXRa partner concentration 90 nM)
In short: (§1)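 Ligand-free nuclear receptor dimers were applied to custom Agilent 4×180K protein-binding microarrays whose double-stranded probes carried direct-repeat seeds, single-nucleotide variants, half-site ablations and random human genomic background sequences in 34-nt variable regions. Incubation lasted 1 h. Binding z-scores were computed against the random background probes from regression-normalized fluorescence.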

[2] = test system: LXRa:RXRa (NR concentration 270 nM, RXRa partner concentration 90 nM)
In short: as §1

[3] = test system: LXRa homodimer (NR concentration 270 nM)
In short: as §1

[4] = test system: LXRb:RXRa (NR concentration 270 nM, RXRa partner concentration 90 nM)
In short: as §1

[5] = test system: LXRb homodimer (NR concentration 270 nM)
In short: as §1

[6] = test system: PPARa:RXRa (NR concentration 270 nM, RXRa partner concentration 90 nM)
In short: as §1

[7] = test system: PPARg:RXRa (NR concentration 180 nM, RXRa partner concentration 90 nM)
In short: as §1

[8] = test system: PPARg:RXRa 270nM:90nM, anti-RXR (NR concentration 270 nM, RXRa partner concentration 90 nM)
In short: as §1

[9] = test system: PPARg:RXRa 30nM:10nM, anti-RXR (NR concentration 30 nM, RXRa partner concentration 10 nM)
In short: as §1

[10] = test system: PPARg:RXRa 90nM:30nM, anti-RXR (NR concentration 90 nM, RXRa partner concentration 30 nM)
In short: as §1

[11] = test system: PPARg:RXRa DBDmut IVT, anti-RXR (DBD mutation: RXRa K156A/R161A, NR concentration 270 nM, RXRa partner concentration 90 nM)
In short: as §1

[12] = test system: PPARg:RXRa IVT, anti-PPARg (NR concentration 270 nM, RXRa partner concentration 90 nM)
In short: as §1

[13] = test system: PPARg DBDmut:RXRa IVT, anti-PPARg (DBD mutation: PPARg1 K132A/R137A, NR concentration 270 nM, RXRa partner concentration 90 nM)
In short: as §1

[14] = test system: PPARg DBDmut IVT, anti-PPARg (DBD mutation: PPARg1 K132A/R137A, NR concentration 270 nM)
In short: as §1

[15] = test system: PPARg homodimer (NR concentration 180 nM)
In short: as §1

[16] = test system: PXR:RXRa (NR concentration 270 nM, RXRa partner concentration 90 nM)
In short: as §1

[17] = test system: PXR homodimer (NR concentration 270 nM)
In short: as §1

[18] = test system: RARa:RXR (NR concentration 270 nM, RXRa partner concentration 90 nM)
In short: as §1

[19] = test system: RARa homodimer (NR concentration 270 nM)
In short: as §1

[20] = test system: RARb:RXRa (NR concentration 270 nM, RXRa partner concentration 90 nM)
In short: as §1

Sequence	PBM binding z-score [1]	PBM binding z-score [2]	PBM binding z-score [3]	PBM binding z-score [4]	PBM binding z-score [5]	PBM binding z-score [6]	PBM binding z-score [7]	PBM binding z-score [8]	PBM binding z-score [9]	PBM binding z-score [10]	PBM binding z-score [11]	PBM binding z-score [12]	PBM binding z-score [13]	PBM binding z-score [14]	PBM binding z-score [15]	PBM binding z-score [16]	PBM binding z-score [17]	PBM binding z-score [18]	PBM binding z-score [19]	PBM binding z-score [20]
TCTAGTAGGTTAGTCGGGGCATTCAGCCAACATA	0.874	0.731	0.367	1.54	0.412	1.9	0.856	2.5	2.88	2.8	4.91	4.13	0.243	0.851	1.41	0.733	0.807	0.939	0.282	0.996
ACAGACAAGTGATGAAGGTAACTCAGGCTATCAT	-0.375	-0.259	-0.503	-0.446	-0.469	-0.37	0.531	-0.282	-0.0857	-0.2	-0.565	-0.0204	0.0249	-0.152	-0.0362	-0.39	-0.0518	-0.0214	0.43	-0.307
ATCGAAAGCTCGAGGTGAGTATAGAGAAAGGGAA	-0.382	-0.596	-0.515	-0.793	-0.851	-0.028	0.163	-0.516	-0.268	-0.554	-0.98	0.455	0.71	0.162	-1.14	-0.37	-0.567	-0.162	-0.838	0.00915
GTACCAAGGTAAATAGGTCGTTGATGAGTAGGCG	0.0892	0.228	-0.0943	0.151	-0.264	1.73	1.37	1.34	0.667	0.78	1.71	2.84	0.778	0.523	0.489	0.181	0.0446	0.634	0.265	0.675
CCTTACGGGTCACTGACAGGTAATAGCATTTGGA	5.68	3.58	0.0221	3.16	-0.0553	5.08	4.51	4.42	1.29	3.12	3.21	3.64	1.3	1.52	4.26	2.95	-0.116	4.05	1.66	3.79
TGGCCTAGGTCAGATCGGGCCAGTATACGCTATA	2.31	0.419	-0.777	0.152	-1.29	1.39	0.44	0.442	-0.693	-0.369	-0.485	1.03	-1.16	-1.38	-0.396	0.928	-0.757	0.548	-1.18	2.85
TCTAGGTGGTCAAAGGTCACACACTCGAAATGCG	6.45	5.79	3.73	5.64	1.02	6.57	10.3	8.72	8.95	10.2	3.06	5.9	1.01	1.59	4.5	6.19	1.82	7.34	2.69	5.22
TCTATTAGTTGATTAGGGCGACCGAAACAGCGGA	0.395	0.617	0.293	0.356	0.556	0.801	-0.0653	1.73	3.64	2.8	2.11	0.486	0.791	0.554	0.93	0.452	0.338	0.407	1.27	0.629
CCGACTGGGGCAAGGTTCCCATAACGCACAGCCA	-0.116	-0.36	-0.312	-0.226	-1.24	1.17	3.1	3.89	2.1	3.38	2.36	3.12	-0.684	-0.962	0.192	-0.613	-0.376	-0.115	-0.502	0.825
CCTAGTTGGTCAGGAGGTCATACACCGGATATGA	3.81	3.61	2.79	3.13	0.702	3.89	2.72	3.82	1.58	2.89	1.25	3.03	0.324	0.888	3.21	3.99	1.57	4.19	1.23	3.33
TCTAGTAGGCCAGAGGGTCACTCAAGAGGTACGG	0.984	1.06	-0.235	1.23	-0.774	3.17	4.36	5.3	4.21	5.28	3.6	4	-0.235	0.392	0.62	1.76	-0.532	2.51	-0.0158	2.37
CGGAGTAGGTTATGGGGCATTCAGGCAACGGTGA	0.339	0.3	0.0885	0.718	-0.187	2.92	4.95	5.93	5.09	6.03	4.84	5.14	0.983	-0.0364	1.28	0.209	0.125	0.151	0.386	0.965
TTGCCAAGGTGAGCTGAGGTCGTTGATCCAACTC	1.5	0.918	-0.266	0.415	-1.74	1.46	-0.358	0.302	-0.768	-0.564	0.582	1.28	-1.28	-1.13	-0.789	4.61	0.057	1.33	-0.704	1.73
AGAACGAGGGCACGCTGTGTTGATAGCAGAGTAG	0.77	0.377	-0.602	0.159	-1.07	1.92	2.14	1.81	0.262	1.12	4.43	3.96	0.394	-0.216	-0.372	0.28	-0.446	0.799	-0.803	2.39
CCTTACGGGTCACGAGGTAATAGCACGACGAGCG	6.82	4.16	-0.00739	3.79	0.00142	5.93	7.12	6.63	3.83	5.54	4.44	5.5	3.05	1.21	4.14	4.07	0.0228	5.59	1.16	4.46
GGAACGAGGGCATTCGAGTTGAGAGCATGGCGAT	1.64	1.88	-0.277	0.172	-0.777	1.5	0.715	1.11	-0.289	0.498	3.26	2.42	-0.0251	-0.828	-0.126	3.24	0.951	0.847	-0.731	1.99
ATCGAAAGGTCGTGAGGTGAGTATTCAGAAAGGC	5.34	4.08	-0.0279	3.34	0.35	5.12	4.06	4.24	1.5	2.96	0.173	2.36	0.908	0.365	1.83	3.37	0.136	4.62	0.587	4.08
GCAGACAGGTGAACCGCAGGTAACTCAGGGTGGC	0.339	0.437	-0.44	0.125	-1.15	1.77	0.554	0.309	-0.52	0.0575	0.713	0.87	-0.564	-0.733	-0.518	0.615	-0.535	1.09	-0.768	0.901
TTACCAAGGCGAAGGTCGTTGATCCCTCTGTAGA	1.8	1.55	-0.229	1.43	-0.992	2.44	3.98	5.81	3.02	5.86	0.0514	1.72	-0.587	-0.677	1.25	1.16	0.0255	1.26	-0.525	0.787
CCTTACGGGTCACTCCAGGTTATACCATCGGAGT	4.89	7.62	2.1	5.35	0.431	4.44	3.61	3.66	1.11	2.42	2.28	3.61	0.661	-0.4	1.69	5	0.455	3.74	0.133	3.68
ACAGACAGGTGAGGAAGGTAACTCAGGCTATCAT	0.118	-0.0457	-0.223	0.105	-0.143	0.173	0.575	-0.276	0.0158	-0.414	0.129	0.785	0.395	-0.587	-0.277	-0.058	-0.158	0.108	0.0819	0.494
ATCTCTACGTAACAAGTTCAGTGAAAGAGAGGAC	0.253	0.5	0.496	0.811	1.27	0.449	0.368	0.316	0.334	0.321	-0.487	0.36	1.13	1.51	0.708	1.56	2.01	0.741	0.878	1.46
CGTCCAAGGTCATAGGAGGTCAGTGATGACAGAT	7.57	7.22	5.1	5.96	1.02	5.77	5.63	5.82	2.23	4.02	3.37	4.38	0.469	0.243	3.94	6.6	3.48	5.69	2.24	5.32
TCAGCCAGGTGAAGGTAACTCAGGTACGCAGTCG	0.00852	1.19	-0.431	0.138	-1.48	0.696	0.4	1.32	2.09	1.5	1.65	1.33	-0.394	-0.849	-0.828	-0.0147	-0.594	0.481	-0.526	0.673
ACAGACAGGTGAGTCAAGGTAACTCAGCTGGACG	1.06	-0.203	-0.155	-0.37	-0.551	0.333	0.647	-0.164	-0.257	-0.347	0.393	0.646	-0.696	-0.663	-0.248	0.238	-0.645	0.569	-0.253	0.669
AGGACGAGGGCAATGAGTTGATAGCACGGGTGGC	0.665	0.175	-0.256	-0.148	-0.403	0.903	1.12	0.232	-0.168	-0.187	1.76	1.02	0.439	0.19	0.218	1.55	4.82	0.678	-0.00105	2.12
TCTGCTAGGTCAATTGGTCAGCTAACGAGCTGCC	2.99	2.31	-0.37	1.44	0.648	3.04	1.76	2.76	1.64	2.31	3.71	3.87	1.29	0.854	2.37	0.895	-0.774	1.87	-0.436	3.79
CGTCAAATTTCAACTAAGGTAACGTAAAGCACGC	1.08	0.429	0.483	0.87	0.711	0.628	0.633	0.149	0.303	0.502	0.435	0.656	1.41	1.4	0.372	0.319	0.588	0.981	1.04	0.603

Reference: the supplement of paper PMC6555819
